# According to PubChem BioAssay AID2099 (Broad Institute, 2009):
# The whole screen tested about 330,000 compounds, of which about 230 (0.07%) were called active. Shown is part of a subset that was picked to be rich in actives. A number with no mark means an inactive call.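 Rule for the calls: active = more than half of a compound's replicate wells show inhibition beyond 50%, single wells judged on their own value; inconclusive = some, but no more than half, of replicates pass 50% inhibition; inactive = no replicate passes 50% inhibition.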
# Target: Lysine-specific demethylase 4C (Homo sapiens) (UniProt Q9H3R0)
# Assay: inhibitors of GASC-1 histone demethylase, primary screen, biochemical, fluorescence, DELFIA europium (AID 2099);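 note: signal counts dimethyl H3K9 product captured on neutravidin plate; 0% = median of DMSO wells and 100% = 0.3 times that DMSO median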
# Conditions: GST-JMJD2C(1-420) H3K9me3 demethylation, at 2.35 µM, active compounds read high
# Chain of Lysine-specific demethylase 4C (Homo sapiens) (Q9H3R0 1-420 limits assumed): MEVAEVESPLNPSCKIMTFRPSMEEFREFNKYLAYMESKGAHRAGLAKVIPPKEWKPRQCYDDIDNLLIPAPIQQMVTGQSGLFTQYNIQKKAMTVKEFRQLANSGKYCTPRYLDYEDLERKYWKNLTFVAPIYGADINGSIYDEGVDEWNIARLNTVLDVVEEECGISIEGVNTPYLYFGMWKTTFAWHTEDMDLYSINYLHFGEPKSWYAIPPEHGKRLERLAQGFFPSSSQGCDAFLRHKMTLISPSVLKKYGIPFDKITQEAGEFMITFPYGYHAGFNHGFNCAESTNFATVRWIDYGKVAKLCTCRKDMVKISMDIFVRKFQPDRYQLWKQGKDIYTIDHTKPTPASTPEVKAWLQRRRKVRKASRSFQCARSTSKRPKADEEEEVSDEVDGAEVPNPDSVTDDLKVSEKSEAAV
row,SMILES,inhibition
1,CCc1ccc(N2CC(C(=O)N3CCCCCC3)CC2=O)cc1 (centres undefined),1.98%
2,Cc1cccc(-c2noc(CCC(=O)NC3CCCC3)n2)c1,54.2% (active)
3,CN1CCN(CC#CCC2(O)c3ccccc3-c3ccccc32)CC1,-1.35%
4,COc1cccc(NCCC(=O)c2cccc([N+](=O)[O-])c2)c1,4.3%
5,COc1cccc(CN(C)C(=O)CC23CC4CC(CC(C4)C2)C3)c1OC,8.93%
6,CCOC(=O)C1=C(COC(=O)[C@H](C)NS(=O)(=O)c2ccccc2F)NC(=O)NC1C (some centres undefined),0.99%
7,C/C=C/C(=O)Nc1nnc(C(C)C)s1,-0.768%
8,Cc1ccc(NC(=O)Nc2ccccc2)c(Br)c1,14.6%
9,Cc1cc(NC(=O)CCC(=O)N(Cc2ccccc2)C(C(=O)NC2CCCC2)c2ccc(C)o2)no1 (centres undefined),-25.8%
10,O=C(NCc1ccccc1Cl)NC(=O)c1csc([N+](=O)[O-])c1,-1.75%
11,COc1ccc(Cl)cc1N(CC(=O)N/N=C/c1ccc(OCC(N)=O)cc1)S(C)(=O)=O,4.78%
12,CC(C)n1c(=S)[nH]c2cc(C(F)(F)F)ccc21,9.24%
13,CCN(C(=O)CSc1ncnc2sccc12)c1c(N)n(Cc2ccccc2)c(=O)[nH]c1=O,-1.94%
14,Cc1ccc(-n2c(CNc3ccc(F)cc3)nnc2SCC(=O)N2CCOCC2)cc1,0.71%
15,Cc1ccc2oc(C(=O)N3CCN(C)C[C@@H]3C(C)C)c(C)c2c1,-21.1%
16,NS(=O)(=O)c1ccc(CNC(=S)NC(=O)c2ccco2)cc1,2.82%
17,O=C(CC(NS(=O)(=O)c1ccc(Cl)cc1)c1ccco1)NC1CCCC1 (centres undefined),-10.3%
18,CCc1nc2cccnc2n1-c1ccc(C(=O)O)cc1,3.28%
19,CN(CCCC(=O)Nc1nccs1)S(=O)(=O)c1ccc(Cl)cc1,9.62%
20,CN(Cc1ccccc1)C(=O)C(=O)c1cn(CC(=O)N2CCCC2)c2ccccc12,11.9%
21,CCCC(=O)N1CCN(c2nnc(-c3ccc(C)cc3)c3ccccc23)CC1,-13.5%
22,COc1ccc(C(CC(=O)c2ccccc2)S(=O)(=O)c2ccccc2)cc1 (centres undefined),-0.656%
23,N#CCc1c(C#N)c(N)nc(N2CCCC2)c1C#N,1.17%
24,COC(C[C@@H](O)[C@H](C)[C@H](O)COCc1ccccc1)OC,13.4%
